# Rows were chosen to be rich in hits. Some 14% of all compounds tested hit in one or more screens of this group.
# LmPK inhibitor – inhibitors of Leishmania mexicana pyruvate kinase | Q27686 | 290,000 compounds, 0.37% hits | AID 1721 | Potency, µM (series often up to 57.5 µM), most hits filed as inhibitors | purified LmPK, Kinase-Glo ATP luminescence, 1 h
# Target sequence (Q27686 whole entry, looked up): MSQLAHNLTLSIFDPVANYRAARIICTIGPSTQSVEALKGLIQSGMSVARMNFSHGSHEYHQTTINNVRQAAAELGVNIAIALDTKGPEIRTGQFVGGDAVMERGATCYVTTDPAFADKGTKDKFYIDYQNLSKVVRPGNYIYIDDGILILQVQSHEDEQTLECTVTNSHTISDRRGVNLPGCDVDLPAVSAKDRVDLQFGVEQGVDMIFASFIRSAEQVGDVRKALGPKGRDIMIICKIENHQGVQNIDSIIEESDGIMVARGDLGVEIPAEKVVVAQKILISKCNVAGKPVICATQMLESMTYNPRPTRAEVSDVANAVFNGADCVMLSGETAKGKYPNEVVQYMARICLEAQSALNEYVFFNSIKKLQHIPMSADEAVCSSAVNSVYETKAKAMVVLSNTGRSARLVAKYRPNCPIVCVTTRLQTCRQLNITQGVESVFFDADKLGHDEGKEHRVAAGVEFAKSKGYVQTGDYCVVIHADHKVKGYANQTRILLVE
#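 0.1 nM LmPK, 0.5 mM PEP, 0.1 mM ADP; 50 mM imidazole pH 7.2, 7 mM MgCl2, 50 mM KCl; 1 h RT. Kinase-Glo luminescence readout, normalized to no-enzyme (full inhibition) and uninhibited wells.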
# Cycloheximide cs – counter-screen hit for Shiga toxin inhibitors, cycloheximide; max response, %; 300,000 compounds, 12% hits; cell reporter, cycloheximide protein synthesis inhibition counterscreen; AID 2314; in the data active = max response mostly above about 13%, no sharp cut-off; inactive = mostly below about 14%; note: read at 38.3 µM for the half of the compounds with a filed dose
# FBPA Giardia inh – inhibitors of Giardia lamblia fructose-1,6-bisphosphate aldolase. A8B2U2. Potency, µM (top dose mostly 59.6 µM), hits mostly inhibitors. AID 2451. 290,000 compounds, 0.71% hits. purified Giardia FBPA; note: nearly all actives have a fitted effect of over 55% in size
#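 40 nM FBPA preincubated 10 min at RT with compound (up to 57.5 uM final), then substrate plus GAPDH/TPI/NAD/arsenate coupling and diaphorase/resazurin added. Fluorescence read after 20 min at RT, 525/598 nm.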
# NS1 function inh – blocks influenza NS1 protein function; Potency, µM (titrated, usually from 46.1 µM); 270,000 compounds, 0.4% hits; calls by dose curve; note: actives are rising curves; nearly all actives have a fitted effect of over 50% in size
#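 S. cerevisiae expressing influenza A NS1, grown in glucose, washed, then diluted 1:100 into pH 6.0 -URA galactose medium with 23 nl compound. Growth recovery read as OD600; NS1-free strain serves as control.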
# Shiga toxin inh – Shiga toxin inhibition. Vero cells, Shiga toxin protein synthesis inhibition reporter. AID 2315. inhibition, % at 38.7 µM. 290,000 compounds, 9.2% hits; in the data active = inhibition mostly above about 28%, no sharp cut-off; inactive = mostly below about 43%
# A number is an active result; 0 = inactive; ? = inconclusive; - = no result given; [ ] = remark or other dose. Unless noted, calls come from the whole dose curve; as a rule, active = well fitted curve in the direction sought with a large enough effect; inconclusive = small, poorly fitted or top-dose-only effect, or another doubt; inactive = no such curve, though single readings can be large; an effect the other way counts as inactive or inconclusive.
SMILES,LmPK inhibitor,Cycloheximide cs,FBPA Giardia inh,NS1 function inh,Shiga toxin inh
Nc1nc2sc3c(c2c(=O)s1)CCCC3,0,35.4,0,0,0
O=C(/C(=C/c1ccc(Cl)cc1)c1nc2ccccc2[nH]1)c1cccs1,0,62,0,0,0
COC(=O)C/C=C\[C@@H](C)[C@@H](/C=N\O[C@@H](C)c1cn([C@H](CO)Cc2ccccc2)nn1)NS(=O)(=O)c1ccc(C)cc1,-,-,0[12.9 µM],-,-
C=CCNc1ncnc2c1cnn2-c1ccc(Cl)cc1,0,33,0,0,52
COc1ccc2c(c1)O[C@@H](c1ccc3c(c1)OCO3)[C@H](OC(=O)Nc1ccc(C)c(Br)c1)C2=O,-,-,0,-,-
CN1c2ccsc2C(O)=C(C(=O)Nc2ccccc2)S1(=O)=O,0,0,0,0,0
O=C(O)c1ccc(CP(=O)(c2ccccc2)c2ccccc2)cc1,0,0,0,0,-
CCC(=O)Oc1ccc2c(c1)O/C(=C\c1ccco1)C2=O,0,16.3,0,0,43.5
Cc1cc(C)c2c(N=NN3CCCCC3)[nH]nc2n1,0,38.3,0,0,41.2
CCOC(=O)N1CCC(Nc2ncnc3c2cnn3-c2ccc(Cl)cc2)CC1,0,54,0,0,120
CCN(CC)C(=O)CCCOc1ccc(Cl)cc1Cl,0,0,0,0,90.7
COc1ccc(NC(=O)CSC2CCCCC2)cc1,0,61,0,0,153
COc1ccc(-n2ncc3c(NC(C)C)ncnc32)cc1,0,43.9,0,0,0
O=C(CSCc1ccco1)N1CCc2ccccc21,0,39.5,0,0,105.2
COc1cc(C)ccc1OCCOc1cc(C)ccc1Cl,0,0,0,?,0
Cc1cc(C)c(C#N)c(SCC(=O)Nc2nonc2N)n1,0,29.1,0,0,72.3
COc1cccc(CC(Cc2nc3ccccc3[nH]2)c2nc3ccccc3[nH]2)c1 (centres undefined),0,35.1,0,-,0
Oc1ccc(OCc2ccccc2)cc1,-,-,0,-,-
Nc1ccccc1C(=O)OCC(=O)Nc1ccc(Br)cc1F,0,21,0,0,0
COc1cc(O)c2c(=O)c(O)c(-c3ccc(O)c(O)c3)oc2c1,-,0,0,-,0
O=C(N/N=C\c1ccncc1)c1ccc(Br)s1,0,13,0,0,0
S=C1NC2(CCCC2)N=C1c1ccccc1,0,21,0,-,0
COc1ccc(OC(=O)/C=C/c2ccc([N+](=O)[O-])cc2)cc1,0,0,0,0,0
COc1ccc2c(c1)O[C@@H](c1ccc3c(c1)OCO3)[C@H](OC(=O)NS(=O)(=O)c1ccc(C)cc1)C2=O,-,-,0,-,-
CCN(CC)c1ccc(NC(=S)NC(=O)c2cccs2)cc1,0,46,0,0,88
SMILES,LmPK inhibitor,Cycloheximide cs,FBPA Giardia inh,NS1 function inh,Shiga toxin inh
O=c1ccc2cc(S(=O)(=O)Nc3ccc(Br)cc3)ccc2o1,0,0,0,0,0
COc1ccc(/C=N/NC(=O)c2ccc3c(c2)OCCO3)cc1[N+](=O)[O-],0,0,0,0,0
O=C(CC(=O)c1ccccc1)Nc1cc([N+](=O)[O-])ccc1Cl,0,15.5,0,?,0
COc1ccccc1C(=O)N/N=C/c1cnc2ccccc2n1,0,59,0,0,125
O=C(CSc1nc2c(c(=O)n1-c1ccccc1)SCC2)NCC1CCCO1 (centres undefined),0,0,0,0,0
NC(=O)[C@@H]1CCCN1Cc1ccc2c(c1)OCO2,-,-,-,0,-
CCN(CC)S(=O)(=O)c1cccc(NC(=O)COC(=O)c2cccs2)c1,0,0,0,-,0
Nc1cc(N)nc(SCC(=O)N2CCc3ccccc32)n1,0,29.9,0,0,58.4
Cc1ccc(C=C2C(=O)c3ccccc3C2=O)o1,4.5µM,37,0,0,0
O=C(O)c1cccnc1Nc1ccc(Cl)cc1,0,26.5,0,-,101.1
COc1cc(OC)c(OC)cc1CNC(=O)c1cc(=O)[nH]c2ccccc12,0,0,0,0,0
CCC(=O)Nc1ccc2c(c1)nc1n2CCSC1,0,0,0,0,0
CCC(C(=O)OCC(=O)Nc1ccc(Cl)c(S(=O)(=O)N(C)C)c1)c1ccccc1 (centres undefined),0,0,0,0,0
COc1ccc(CCC(=O)NC2CCCc3ccccc32)cc1OC (centres undefined),0,0,0,0,0

# Bioassay records deposited in PubChem BioAssay by National Center for Advancing Translational Sciences (NCATS).
